Screens: PubChem BioAssay, National Center for Advancing Translational Sciences (NCATS)
G9a block: inhibitors of human histone lysine methyltransferase G9a; G9a H3K9 monomethylation, AlphaScreen, 2 h; Potency, µM (titrated, usually from 102 µM), most hits filed as inhibitors; hit rate 8.8% among 350,000; AID 504332; also: nearly all actives have a fitted effect of over 75% in size
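Readings reflect AlphaScreen signal from monomethyl-H3K9 antibody detection. HMT at 20 nM; substrate b-H3K9 500 nM; cofactor SAM 20 uM; 2 h RT reaction; compounds tested as titrations in qHTS with 15 min preincubation.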
Sfp PPTase inh: Sfp phosphopantetheinyl transferase inhibition | Biochemical Sfp PPTase activity, qHTS | Potency, µM, actives largely listed as inhibitors | hit rate 3.5% among 310,000 | Q9F4F7;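 also: the enzyme is Sfp with the accession as filed and its product quenches rhodamine fluorescence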
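Buffer: 50 mM Hepes-Na pH 7.6, 10 mM MgCl2, 0.01% Nonidet P-40, 0.01% BSA. Enzyme 15 nM, pre-exposed to compound 15 min; substrates then added and fluorescence change tracked over 30 min.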
HP1b chromo inh: inhibitors of HP1-beta chromodomain binding to methylated histone tails. AlphaScreen HP1-beta / biotin-H3K9me3 peptide binding. Potency, µM (highest dose often 114 µM), hits mostly inhibitors. hit rate 0.56% among 390,000. AID 540317; also: nearly all actives have a fitted effect of over 70% in size
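AlphaScreen: HP1-beta (50 nM) preformed 30 min with biotin-H3(1-18)K9me3 peptide (50 nM) in PBS pH 7.4, 0.01% Tween-20. Compound added for 30 min at RT, then streptavidin donor/nickel chelate acceptor beads (10 ug/mL) for 30 min.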
PLK1 PBD block: PLK1 (human) polo-box domain binding inhibition | Plk1 PBD binding of FITC phosphopeptide, fluorescence polarization | hit rate 2.8% among 360,000 | Potency, µM, hits mostly inhibitors | AID 720504 | P53350; also: series mostly up to about 57 µM; nearly all actives have a fitted effect of over 65% in size
BAZ2B block: blocks human BAZ2B. hit rate 4.4% among 360,000. Q9UIF8. AlphaScreen BAZ2B-H3K14Ac peptide displacement. Potency, µM (series often up to 114 µM), most hits filed as inhibitors; also: nearly all actives have a fitted effect of over 60% in size
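Inhibition is scored as reduced AlphaScreen emission. The BAZ2B/b-H3(5-23)K14Ac complex (50 nM each) in PBS pH 7.4, 0.01% Tween-20 meets compound (up to 110 uM) for 30 min at RT before bead addition.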
JMJD2A Tudor: JMJD2A Tudor domain (human) inhibition; Potency, µM (top dose mostly 114 µM), most hits filed as inhibitors; AID 504339; O75164; hit rate 4.4% among 390,000; AlphaScreen JMJD2A-Tudor / H3K4me3 peptide binding; also: nearly all actives have a fitted effect of over 50% in size
Large screens that a line does not name were inactive; ! = a repeat was not active. Rows were chosen to be rich in hits. Some 12% of all compounds tested hit in one or more screens of this group. Calls follow the shape of the dose curve; as a rule, active = well fitted curve in the direction sought with a large enough effect; inconclusive = small, poorly fitted or top-dose-only effect, or another doubt; inactive = no such curve, though single readings can be large; an effect the other way counts as inactive or inconclusive.

COCCNc1nc(=S)[nH]c2cc(OC)c(OC)cc12	G9a block 35µM, JMJD2A Tudor inconclusive
COc1ccccc1Cc1nc2ccccc2nc1SCC(=O)NCc1ccc(C)cc1	none (no result: Sfp PPTase inh, PLK1 PBD block)
Cc1cc(C)c(S(=O)(=O)N2CCN(C(=O)C3COc4ccccc4O3)CC2)c(C)c1 (stereo not given)	none (no result: Sfp PPTase inh)
O=C(CN1CCCCC1)Nc1ccc(N2CCCCCC2)cc1	G9a block 18µM, HP1b chromo inh inconclusive, BAZ2B block 14µM, JMJD2A Tudor 50µM
COc1ccc(OC)c(NC(=O)c2cc3cccc(OC)c3oc2=O)c1	none (no result: Sfp PPTase inh, PLK1 PBD block)
CN(C)c1ccc(NC(=O)c2ccc3nc[nH]c3c2)cc1	G9a block inconclusive, BAZ2B block 44.7µM
CCCN(CCC)CCOc1cc(C)ccc1C(C)C	G9a block 18µM, HP1b chromo inh inconclusive, BAZ2B block inconclusive, JMJD2A Tudor 3.2µM
CCc1c(C)sc(NC(=O)c2cc(-c3cc(OC)ccc3OC)on2)c1C#N	none
CC(c1ccccc1)n1c(Cn2ncc3ccccc3c2=O)n[nH]c1=S (stereo not given)	G9a block 3.5µM, JMJD2A Tudor 32µM
Cc1oc2c(O)c(O)ccc2c(=O)c1-c1ccc(Cl)cc1	G9a block 5.01µM, BAZ2B block inconclusive
CC(C)C(NC(=O)c1ccc(Cl)cc1)C(=O)NCC1CCCO1 (stereo not given)	none
CCn1nnc2cc(C(=O)NCC(c3ccccc3OC)N(C)C)ccc21 (stereo not given)	G9a block inconclusive
CC(C)(C)c1nc2ccccc2[nH]1	G9a block inconclusive, PLK1 PBD block 27µM, JMJD2A Tudor 79µM
CCOC(=O)c1nnn(-c2nonc2N)c1-c1ccc(Cl)cc1	none
O=C(CC(=O)N1CCOCC1)N1CCOCC1	none (no result: G9a block, Sfp PPTase inh, BAZ2B block)
Cc1ccc(SCCCCN2CCNCC2)cc1	G9a block 8.9µM, Sfp PPTase inh 50µM, PLK1 PBD block 17µM, BAZ2B block 40µM, JMJD2A Tudor 11µM
CCOc1cc(/C=N/NC(=O)C(=O)NC2CC2)cc(Br)c1O	G9a block 8.91µM
Cc1ccc2nc(COC(=O)CNC(=O)c3ccccc3)cn2c1	none (no result: Sfp PPTase inh)
CC1=C(C(N)=O)C(c2ccc(C)cc2)n2nc(SCc3ccccc3)nc2N1 (stereo not given)	none (no result: Sfp PPTase inh, PLK1 PBD block)
CCOC(=O)C1=NOC2C3CC(C12)C1C(=O)N(CCc2ccc(OC)c(OC)c2)C(=O)C31 (stereo not given)	HP1b chromo inh inconclusive, PLK1 PBD block 27µM, BAZ2B block inconclusive, JMJD2A Tudor 35µM (no result: G9a block)
CC(C)(C)OC(=O)NCc1nc(N)n[nH]1	none
Cc1nc2[nH]c(=S)[nH]c2cc1Br	G9a block 4µM, PLK1 PBD block inconclusive, JMJD2A Tudor 45µM
Cc1cc(OCC(=O)NCCN2CCOCC2)c2c(C)c(C)c(=O)oc2c1	none
O=C1CC(/C=C/c2ccccn2)=Nc2ccccc2N1	G9a block 45µM, PLK1 PBD block inconclusive, BAZ2B block inconclusive, JMJD2A Tudor 45µM
COc1ccccc1-n1c(CNC(=O)c2cccs2)n[nH]c1=S	G9a block inconclusive, JMJD2A Tudor inconclusive
O=C(NNc1ccccc1[N+](=O)[O-])Nc1ccccc1	G9a block inconclusive, BAZ2B block inconclusive
CN(C)c1cc(-c2ccc(Cl)cc2)oc(=O)c1Cl	none
CCc1ccc(NC(=O)CCS(=O)(=O)c2ccc3c(c2)n(C)c(=O)c(=O)n3C)cc1	none (no result: Sfp PPTase inh, PLK1 PBD block)
Cc1nc2c3ccccc3nc(NNC(=O)CCC(=O)NCCN3CCN(c4ccccc4F)CC3)n2n1	PLK1 PBD block 30µM
O=C(CCCc1c[nH]c2ccccc12)NCCc1c[nH]c2ccccc12	G9a block 45µM, HP1b chromo inh inconclusive, BAZ2B block inconclusive, JMJD2A Tudor inconclusive
Cc1ccc(-c2ccc(CCC(=O)O)n2-c2ccc(C)c(Cl)c2)cc1	G9a block 13µM, BAZ2B block inconclusive, JMJD2A Tudor inconclusive (no result: Sfp PPTase inh, PLK1 PBD block)
CC(=O)N1CCN(c2ccc(NC(=O)c3cccc(C)c3)cc2)CC1	none (no result: G9a block)
COc1ccccc1NCC(O)COc1ccc(C(C)(C)C)cc1 (stereo not given)	G9a block 7.9µM, Sfp PPTase inh inconclusive, HP1b chromo inh 20µM, BAZ2B block 22µM, JMJD2A Tudor 2.8µM
O=C1c2ccccc2C(=O)N1Nc1ccccc1	none
COc1cccc(/C=N/c2oc(-c3ccccc3)cc2C#N)c1O	Sfp PPTase inh inconclusive, BAZ2B block inconclusive
O=C(Nc1ccc(Br)cc1)C1CCN(c2ncccn2)CC1	none (no result: Sfp PPTase inh, PLK1 PBD block)
COc1cccc(-c2csc(N3CCN(C(=S)Nc4ccc(Cl)cc4)CC3)n2)c1	G9a block inconclusive, Sfp PPTase inh 45µM
CC(=O)Nc1c(I)c(C(=O)N[C@H]2C(O)O[C@H](CO)[C@@H](O)[C@@H]2O)c(I)c(N(C)C(C)=O)c1I (stereo not given in full)	none (no result: Sfp PPTase inh)
O=C(Nc1ccc2nc3n(c(=O)c2c1)CCCCC3)C(=O)N1CCN(c2ccccc2F)CC1	PLK1 PBD block 30µM, JMJD2A Tudor 35µM
COc1ccccc1NC(=O)CSc1nnnn1-c1ccccc1OC	G9a block 71µM
C=CCn1c(SCCN2CCOCC2)nc2c1c(=O)[nH]c(=O)n2C	none
COc1cc(C(=O)Nc2ccc(N(C)C)cc2)cc(OC)c1OC	G9a block 44.7µM, BAZ2B block inconclusive, JMJD2A Tudor inconclusive
O=C(c1ccco1)N1CCN(CC(O)COc2ccc(Br)cc2)CC1 (stereo not given)	G9a block 50.1µM
C/C(=N\Nc1nc(C(C)(C)C)cs1)c1ccccc1	G9a block 71µM, BAZ2B block inconclusive, JMJD2A Tudor inconclusive
O=C(N/N=C/C=C\c1ccccc1[N+](=O)[O-])c1ccco1	G9a block inconclusive
COc1ccccc1C1CC(c2ccc(Br)cc2)=NN1C(=O)c1cccnc1 (stereo not given)	BAZ2B block inconclusive
O=C(CCC(=O)OCc1ccc(Br)cc1)Nc1ccccc1	PLK1 PBD block 27µM, JMJD2A Tudor 50µM
Cc1ccc(C(=O)Nc2cccc(S(=O)(=O)N3CCOCC3)c2)cc1[N+](=O)[O-]	none
N#Cc1ccccc1NC(=S)NC(=O)c1cccs1	G9a block 11.2µM, Sfp PPTase inh 31.6µM, PLK1 PBD block 8.44µM
CC(C)CNC(=O)CCCc1c[nH]c2ccccc12	none
CCOC(=O)c1c(/N=C/c2cc(C)ccc2O)sc2c1CCN(C)C2	G9a block inconclusive, HP1b chromo inh inconclusive, BAZ2B block inconclusive, JMJD2A Tudor 45µM
